Potency and outcome data for 2 molecules are collected here from PubChem BioAssay (NCATS).

Molecules are shown by their SMILES. Results filed as inconclusive are left out. Active and inactive are the calls of the source. Calls follow the shape of the dose curve; as a rule, active = well fitted curve in the direction sought with a large enough effect; inconclusive = small, poorly fitted or top-dose-only effect, or another doubt; inactive = no such curve, though single readings can be large; an effect the other way counts as inactive or inconclusive.

Test [1] is described as follows: qHTS of pediatric cancer cell lines to identify multiple opportunities for drug repurposing: Primary screen for BT-12 cells (AID 1347101). Also: nearly all actives have a fitted effect of over 25% in size. Also: potency is read from the fitted curve at half-maximal effect. The method, boiled down:
(§1)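 Cells (500-1,000/well) rested 5 h, then received compounds for 48 h; metabolically active cells were measured by CellTiter-Glo luminescence. Final concentrations spanned up to 46 µM (MIPE, 11-point) or 0.59 nM-46 µM (NPC, 8-point) in primary screens, 11-point in follow-ups.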

The nature of test [2]: qHTS of pediatric cancer cell lines to identify multiple opportunities for drug repurposing: Primary screen for Rh18 cells (AID 1347102). Also: nearly all actives have a fitted effect of over 65% in size. Also: potency is read from the fitted curve at half-maximal effect. The method, boiled down:
(§2)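 Cells (500-1,000/well) in growth media were settled 5 h at 37 degrees C, then given compounds for 48 h. Viability was read as CellTiter-Glo luminescence. Primary runs used MIPE at 11 points (0.78 nM-46 µM) and NPC at 8 points (0.59 nM-46 µM); follow-ups used 11 points.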

Test [3] can be described thus: qHTS of pediatric cancer cell lines to identify multiple opportunities for drug repurposing: Primary screen for OHS-50 cells (AID 1347103). Also: nearly all actives have a fitted effect of over 40% in size. Also: potency is read from the fitted curve at half-maximal effect. The method, boiled down:
as §1

The nature of test [4]: qHTS of pediatric cancer cell lines to identify multiple opportunities for drug repurposing: Primary screen for RD cells (AID 1347104). Also: nearly all actives have a fitted effect of over 55% in size. Also: potency is read from the fitted curve at half-maximal effect. The method, boiled down:
(§3)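 Following a 5-hour attachment period, cells at 500-1,000/well received compounds and were cultured for 48 hours. CellTiter-Glo was added and luminescence read to estimate viable, metabolically active cells.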

A short description of test [5]: qHTS of pediatric cancer cell lines to identify multiple opportunities for drug repurposing: Primary screen for MG 63 (6-TG R) cells (AID 1347105). Also: nearly all actives have a fitted effect of over 50% in size. Also: potency is read from the fitted curve at half-maximal effect. The method, boiled down: as §3
A short description of test [6]: qHTS of pediatric cancer cell lines to identify multiple opportunities for drug repurposing: Primary screen for control Hh wild type fibroblast cells (AID 1347106).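 Also: series mostly up to about 46 µM; a drop in luminescence marks cytotoxicity and a rise apparent proliferation; nearly all actives have a fitted effect of over 55% in size.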 The method, boiled down:
as §2

Test [7] can be described thus: qHTS of pediatric cancer cell lines to identify multiple opportunities for drug repurposing: Primary screen for Rh30 cells (AID 1347107). Also: nearly all actives have a fitted effect of over 75% in size. Also: potency is read from the fitted curve at half-maximal effect. The method, boiled down:
as §2

Test [8] can be described thus: qHTS of pediatric cancer cell lines to identify multiple opportunities for drug repurposing: Primary screen for Rh41 cells (AID 1347108). Also: nearly all actives have a fitted effect of over 70% in size. Also: potency is read from the fitted curve at half-maximal effect. The method, boiled down: as §3
Test [9] can be described thus: qHTS of pediatric cancer cell lines to identify multiple opportunities for drug repurposing: Confirmatory screen for NB1643 cells (AID 1347109). Also: potency is read from the fitted curve at half-maximal effect; nearly all actives have a fitted effect of over 45% in size. The settings on record: NB1643 neuroblastoma cell viability. The method, boiled down: as §2
Test [10] in a line: qHTS of pediatric cancer cell lines to identify multiple opportunities for drug repurposing: Confirmatory screen for A673 cells (AID 1347110).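 Also: potency is read from the fitted curve at half-maximal effect; cells exposed to compound for 48 h before the viability read; nearly all actives have a fitted effect of over 65% in size.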 The settings on record: A673 Ewing sarcoma cell viability. The method, boiled down: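 Forty-eight-hour viability assay. Follow-up compounds ran at 11-point dilutions; positive control bortezomib at 2.3 uM final, neutral control DMSO.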

A short description of test [11]: qHTS of pediatric cancer cell lines to identify multiple opportunities for drug repurposing: Confirmatory screen for SK-N-MC cells (AID 1347111).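 Also: potency is read from the fitted curve at half-maximal effect; cells exposed to compound for 48 h before the readout; nearly all actives have a fitted effect of over 70% in size.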 The settings on record: SK-N-MC cell viability. The method, boiled down:
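Metabolically active cells were quantified by ATP-dependent luminescence (CellTiter-Glo, 15 min at room temperature) following 48 h treatment. Cells had been plated at 500-1,000 per well and settled for 5 h beforehand.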

Test [12] can be described thus: qHTS of pediatric cancer cell lines to identify multiple opportunities for drug repurposing: Confirmatory screen for BT-12 cells (AID 1347112). Also: potency is read from the fitted curve at half-maximal effect; nearly all actives have a fitted effect of over 55% in size. Conditions: BT-12 rhabdoid tumor cells, viability. The method, boiled down:
as §2

Test [13] in a line: qHTS of pediatric cancer cell lines to identify multiple opportunities for drug repurposing: Confirmatory screen for LAN-5 cells (AID 1347113). Also: potency is read from the fitted curve at half-maximal effect; nearly all actives have a fitted effect of over 65% in size. The settings on record: LAN-5 neuroblastoma cell viability. The method, boiled down:
as §2

The nature of test [14]: qHTS of pediatric cancer cell lines to identify multiple opportunities for drug repurposing: Confirmatory screen for DAOY cells (AID 1347114). Also: potency is read from the fitted curve at half-maximal effect; nearly all actives have a fitted effect of over 65% in size. The settings on record: DAOY medulloblastoma cells viability, cytotoxicity qHTS. The method, boiled down: (§4)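 Viability measured as metabolically active cells via CellTiter-Glo luminescence following 48 hours of compound exposure, 11-point dilutions in confirmatory testing. 500-1,000 cells/well plated 5 hours before dosing; controls were DMSO and 2.3 µM bortezomib.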

The nature of test [15]: qHTS of pediatric cancer cell lines to identify multiple opportunities for drug repurposing: Confirmatory screen for NB-EBc1 cells (AID 1347115).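 Also: potency is read from the fitted curve at half-maximal effect; cells exposed to compound for 48 h before the viability read; nearly all actives have a fitted effect of over 45% in size.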 Conditions: NB-EBc1 neuroblastoma cells, viability (cytotoxicity). The method, boiled down:
as §2

Test [16] can be described thus: qHTS of pediatric cancer cell lines to identify multiple opportunities for drug repurposing: Confirmatory screen for SJ-GBM2 cells (AID 1347116). Also: potency is read from the fitted curve at half-maximal effect; nearly all actives have a fitted effect of over 60% in size. The settings on record: SJ-GBM2 glioblastoma cells, viability. The method, boiled down: as §4
Test [17] in a line: qHTS of pediatric cancer cell lines to identify multiple opportunities for drug repurposing: Confirmatory screen for BT-37 cells (AID 1347117). Also: potency is read from the fitted curve at half-maximal effect; nearly all actives have a fitted effect of over 55% in size. The settings on record: BT-37 pediatric cancer cells, viability. The method, boiled down:
as §2

Test [18] in a line: qHTS of pediatric cancer cell lines to identify multiple opportunities for drug repurposing: Confirmatory screen for TC32 cells (AID 1347118). The settings on record: TC32 Ewing sarcoma cells viability qHTS. The method, boiled down:
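Luminescent ATP read-out (CellTiter-Glo) of metabolically active TC32 cells after 48 h exposure. Concentration-response curves came from 11-point (MIPE, 0.78 nM–46 µM) or 8-point (NPC, 0.59 nM–46 µM) primary titrations; follow-up used 11 points.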

The nature of test [19]: qHTS of pediatric cancer cell lines to identify multiple opportunities for drug repurposing: Confirmatory screen for MG 63 (6-TG R) cells (AID 1347119). Conditions: MG-63 (6-TG resistant) osteosarcoma viability. The method, boiled down:
as §2

Test [20] in a line: qHTS of pediatric cancer cell lines to identify multiple opportunities for drug repurposing: Confirmatory screen for control Hh wild type fibroblast cells (AID 1347121). Also: potency is read from the fitted curve at half-maximal effect; nearly all actives have a fitted effect of over 70% in size. The settings on record: viability qHTS. The method, boiled down:
as §2

For the molecule `C[CH2][Hg][S]c1ccccc1C(=O)O`, the Potency was 3.47 µM (active) in [1]; 4.73 µM (active) in test [2]; 3.89 µM (active) in test [3]; 4.73 µM (active) in [4]; 2.66 µM (active) in test [5]; 2.66 µM (active) in test [7]. Besides, the Potency was 2.37 µM (active) in [8]; 2.93 µM (active) in test [9]; 7.37 µM (active) in test [10]; 2.93 µM (active) in test [11]; 6.57 µM (active) in test [12]; 4.65 µM (active) in test [13]. For the same molecule, the Potency in test [14] was 3.29 µM (active); in test [15], 7.37 µM (active); in [16], 7.37 µM (active); in test [17] it was 8.27 µM (active); in test [18] it was 2.93 µM (active); in test [19], 5.22 µM (active). Also, in [20], the Potency is 16.5 µM (active). Moreover, the molecule was classed as inactive in test [6].
In the case of `CCCSP(=O)(OCC)SCCC`, the Potency result in [1], in test [2], in test [3], in [4], in [5] and in test [7] was “inactive” each time. Also, the Potency entry in test [8] was “inactive”. Moreover, the call in test [6] was inactive.
